# Pol eta inh-1: inhibitors of human DNA polymerase eta. Potency, µM (series often up to 114 µM), for the others: top-dose activity change, negative = inhibition, hits mostly inhibitors. recombinant Pol eta, fluorescent DNA replication assay. hit rate 1.2% among 390,000. Q9Y253. AID 588591; also: potency is read from the fitted curve at half-maximal effect; % is scaled to controls: 0 for no effect and ±100 for the full control effect
#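 Pol eta (10 nM) was preincubated with compounds for 15 min at room temperature, after which fluorescent replication substrate (50 nM final) was added to start the reaction. Fluorescence was read kinetically at 0 and 10 min.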
# PI5P4K alpha inh: blocks human PI5P4K alpha kinase activity | hit rate 1.2% among 330,000 | P48426 | max response, % | PI5P4Kalpha enzyme, ADP-Glo luminescence, 60 min; active compounds read low | AID 652105; active = max response of -50% or lower; inconclusive = between -30% and -50%; inactive = -30% or higher; also: value at the top dose of about 77 µM; % is scaled to controls: 0 for no effect and ±100 for the full control effect
# Target sequence (P48426 whole entry, looked up): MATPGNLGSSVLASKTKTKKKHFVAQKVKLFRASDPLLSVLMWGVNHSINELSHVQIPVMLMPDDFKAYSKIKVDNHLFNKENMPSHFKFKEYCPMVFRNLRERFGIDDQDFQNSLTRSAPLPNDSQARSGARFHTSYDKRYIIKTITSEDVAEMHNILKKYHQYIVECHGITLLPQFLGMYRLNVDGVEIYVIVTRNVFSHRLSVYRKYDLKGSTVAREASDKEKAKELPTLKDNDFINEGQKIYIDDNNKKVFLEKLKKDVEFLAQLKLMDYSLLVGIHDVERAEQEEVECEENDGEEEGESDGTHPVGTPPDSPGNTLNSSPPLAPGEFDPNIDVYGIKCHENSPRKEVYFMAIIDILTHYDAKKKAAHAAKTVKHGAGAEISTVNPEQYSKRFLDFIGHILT
#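 Compounds were pin-transferred onto PI5P4Kalpha and substrate in HEPES pH 7.4 buffer with EGTA, CHAPS and 5% DMSO. ATP (5 microM final) started the reaction, which ran 60 minutes at room temperature before ADP-Glo detection.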
# POLB inh: blocks human DNA polymerase beta activity. hit rate 1.3% among 340,000. P06746. Potency, µM (top dose mostly 114 µM), for the others: at the highest dose activity change, negative = inhibition, most hits filed as inhibitors. Pol beta primer extension/strand displacement, fluorescence kinetic; also: potency is read from the fitted curve at half-maximal effect; % is scaled to controls: 0 for no effect and ±100 for the full control effect
#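 Pol beta (10 nM) was preincubated with compound for 15 min at room temperature. The reaction was then started with 50 nM substrate and read immediately and after a further 10 min at room temperature.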
# WRN helicase inh: WRN helicase (human) inhibition. Q14191. WRN helicase unwinding, fluorescent forked duplex, kinetic. Potency, µM (highest dose often 114 µM), for the others: at the top dose activity change, negative = inhibition, actives largely listed as inhibitors. hit rate 0.46% among 360,000; also: potency is read from the fitted curve at half-maximal effect; % is scaled to controls: 0 for no effect and ±100 for the full control effect; nearly all actives have a fitted effect of over 55% in size
#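 Kinetic red-fluorescence monitoring (525/598 nm) tracks WRN helicase activity after 100 nM fluorophore-quencher forked duplex and 2 mM ATP are added to 20 nM enzyme pretreated 15 min at room temperature with compound.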
# Pol iota inh: blocks human DNA polymerase iota activity; Potency, µM (top dose mostly 115 µM), without a hit: at the top dose activity, negative = inhibition, actives largely listed as inhibitors; AID 588590; hit rate 1% among 390,000; Pol iota fluorescent replication assay, 10 min; Q9UNA4; also: potency is read from the fitted curve at half-maximal effect
#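 Pol iota at 10 nM preincubated 15 min with compounds at room temperature; reaction started with fluorescent substrate, 50 nM final. Fluorescence read kinetically at 0 and 10 min; buffer-only wells as negative control.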
# Pol kappa inh-1: DNA polymerase kappa (human) inhibition | Q9UBT6 | purified Pol kappa, fluorescent DNA synthesis assay, 10 min | Potency, µM (titrated, usually from 107 µM), for the others: at the top dose activity, negative = inhibition, most hits filed as inhibitors | hit rate 0.53% among 400,000; also: potency is read from the fitted curve at half-maximal effect; % is scaled to controls: 0 for no effect and ±100 for the full control effect
#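 Pol kappa 10 nM + cpd, 15 min RT; start w/ substrate 50 nM final; fluorescence kinetic read, 0 and 10 min. Neg ctrl: buffer, no enzyme.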
# GALK inh confirm: confirmation of human galactokinase (GALK) inhibitors; shares compounds with Pol eta inh-1; purified GALK, Kinase-Glo ATP depletion luminescence; hit rate 70% among 150; Potency, µM (top dose mostly 115 µM), inactives show top-dose activity, negative = inhibition, most hits filed as inhibitors
# Redox cycling: counter-screen for GALK inhibitors: redox cycling H2O2 generation; Potency, µM (titrated, usually from 115 µM), for inactives: at the highest dose activity change, negative = H2O2 signal, usual class: inhibitors; Phenol red-HRP H2O2 redox cycling, absorbance 600 nm; hit rate 40% among 150; shares compounds with Pol eta inh-1; AID 2035
# HEK293 viability: HEK-293 cytotoxicity, GALK inhibitor secondary | shares compounds with Pol eta inh-1 | HEK-293 viability, ATP luminescence (CellTiter-Glo), 24/48 h | Potency, µM (series often up to 46.1 µM), inactives show top-dose activity change, negative = cytotoxicity, most hits filed as inhibitors | hit rate 10% among 170 | AID 2547; also: potency is read from the fitted curve at half-maximal effect; % is scaled to controls: 0 for no effect and ±100 for the full control effect
# Pol kappa inh-2: Pol kappa (human) inhibition, cherry-pick confirmation; shares compounds with Pol eta inh-1; purified Pol-kappa, fluorescent strand-displacement substrate; Potency, µM, actives largely listed as inhibitors; hit rate 76% among 920; also: potency is read from the fitted curve at half-maximal effect
# Pol eta inh-2: confirmation of human DNA polymerase eta inhibitors; shares compounds with Pol eta inh-1; Pol eta primer extension, TAMRA/BHQ fluorescence, 10 min; Potency, µM, actives largely listed as inhibitors; hit rate 64% among 2,600; also: potency is read from the fitted curve at half-maximal effect
# The depositor's hits bear a star; ? = inconclusive; . = no result shown; [ ] = dose if it differs, or a comment. Sampled rows, rich in hits. Any-hit rate of the full collection: about 2.8%. Unless noted, calls follow the shape of the dose curve; as a rule, active = well fitted curve in the direction sought with a large enough effect; inconclusive = small, poorly fitted or top-dose-only effect, or another doubt; inactive = no such curve, though single readings can be large; an effect the other way counts as inactive or inconclusive.
SMILES,Pol eta inh-1,PI5P4K alpha inh,POLB inh,WRN helicase inh,Pol iota inh,Pol kappa inh-1,Pol eta inh-2,others
CCC1=NN2C(=N)/C(=C/c3ccc(OS(=O)(=O)c4ccc(C)cc4)c(OC)c3)C(=O)N=C2S1,?,-16,?,-10%[11.6 µM],?,-30%,?,
O=C(O)CS(=O)(=O)c1ccc(Oc2ccc(S(=O)(=O)CC(=O)O)cc2)cc1,-17%,.,-37%,6%,59%,-15%,.,
O=C(O)c1cc(S(=O)(=O)O)cc(Nc2c3ccccc3nc3ccccc23)c1O,22µM*,-1,-7%,-23%[11.6 µM],?,?,30*,Pol kappa inh-2=17*
Cc1ccoc1C(=O)NCc1occc1C(=O)O,6.3µM*,-13,-27%,-30%[57.1 µM],?,?,30*,
O=Nc1c(O)ccc2cc(S(=O)(=O)O)ccc12,14µM*,-18,.,-7%[11.6 µM],18µM*,?,30*,Pol kappa inh-2=17*
CCOC(=O)C1=C(C)NC(=O)/C1=C\N(C)C,-12%,1,?,-30%,65%,-10%,.,
CC[C@H](NC(C)C)[C@H](O)c1ccc(O)c(O)c1,.,.,.,.,.,-7%[12 µM],.,
O=S(=O)(Nc1nc(-c2ccco2)c(-c2ccco2)s1)c1ccc(F)cc1F,28µM*,?,.,?,.,.,?,Pol kappa inh-2=?
O=C(O)C/C(=C\c1ccc(N2CCOCC2)c([N+](=O)[O-])c1)c1nc2ccccc2s1,32µM*,-54*,?,?,-23%,?,.,Pol kappa inh-2=?
COc1cc2c(cc1OC)-c1cc(Nc3ccc(C(=O)O)cc3)nc(=O)n1CC2,35µM*,-22,?,?,?,-27%,?,
O=C1/C(=C\c2ccco2)SC(=S)N1C1CCS(=O)(=O)C1 (stereo unspecified),?,?,40µM*,-28%,20µM*,?,?,
COc1ccccc1-c1ccc(/C=C2\C=CC(=O)O2)o1,25µM*,-27,-100%,?,20µM*,35µM*,54*,
COc1ccc(NC(=O)C(NS(=O)(=O)c2cccc3nsnc23)C(C)C)cc1 (stereo unspecified),-14%,.,0%,.,14%,-22%,.,
CC(=O)c1ccc(S(=O)(=O)Nc2ccc(C(=O)NCC(c3ccco3)N3CCCC3)cc2)cc1 (stereo unspecified),20µM*,3,.,-1%[11.6 µM],.,.,?,Pol kappa inh-2=?
COc1cc(/C=C2\C(=N)N3N=C(S(C)(=O)=O)SC3=NC2=O)ccc1OCCOc1ccc(C)cc1,?,?,-29%,-33%[11.6 µM],?,3%[60.1 µM],?,Pol kappa inh-2=27*
COc1cccc(C2C(C#N)=C(N)OC(C(C)(C)C)=C2C#N)c1 (stereo unspecified),0%,-4,10%,-11%,?,-8%,.,
COc1cc(C2C(C#N)=C(N)OC3=C2C(=O)CC(C)(C)C3)cc2c1OCO2 (stereo unspecified),?,-59*,.,?,25µM*,?,?,
CCCNC(=O)[C@H]1O[C@@H]1C(=O)N[C@H](C(=O)N1CCC[C@H]1C(=O)OC)[C@@H](C)CC,.,.,.,.,.,4%[19.4 µM],.,
CCCCCCCC(=O)NNC(=O)Cc1ccccc1,-2%,.,0%,-7%,-21%,4%,.,
CCOc1cccc2cc(-c3nc4sc5c(c4c(=O)[nH]3)CCC(C)C5)c(=O)oc12 (stereo unspecified),-10%,.,0%,.,8%,12%,.,
CN(C)C(=S)Nc1cccc(-c2n[nH]c(=S)o2)c1,-15%,-21,3%,-4%,38%,-14%,.,
COc1ccc(C2=Nn3c(nnc3-c3ccccc3Cl)SC2)cc1OC1CCOC1 (stereo unspecified),-7%,.,.,.,-12%,-22%,.,Pol kappa inh-2=8.4*
Cc1cc(N2CCN(c3cccc(C(F)(F)F)c3)CC2)n2nc(-c3ccccc3C)nc2n1,-25%,.,-10%,.,41%,-4%,.,
COc1ccc(C=CC(=O)c2ccc(OCc3ccccc3)c(OC)c2)cc1OC,-10%,0,.,-9%,.,.,.,
O=C(CCCn1c(=O)c2sccc2n(CC(=O)NCc2ccco2)c1=O)NCc1ccco1,79µM*,.,-1%,-11%[11.6 µM],?,-10%,?,
SMILES,Pol eta inh-1,PI5P4K alpha inh,POLB inh,WRN helicase inh,Pol iota inh,Pol kappa inh-1,Pol eta inh-2,others
O=C(COc1ncnc2ccccc12)N1CCN(C(=O)c2ccco2)CC1,-13%,2,-1%,11%,7%,-3%,.,
O=C(c1ccc2c(c1)N(Cc1cccc(F)c1)C(=O)c1ccccc1S2)N1CCCC1,79µM*,.,40µM*,.,79µM*,2%[60.1 µM],?,Pol kappa inh-2=?
COC(=O)C1C2C=CC3(CN(c4cccc(C)c4)C(=O)C13)O2 (stereo unspecified),35µM*,-16,-28%,?,?,-25%,?,
CCOc1ccc2[nH]c(=O)c(C(c3nnnn3Cc3ccco3)N3CCN(C)CC3)cc2c1 (stereo unspecified),-20%,1,2%,4%,68%,9%,.,GALK inh confirm=-6%;Redox cycling=3%;HEK293 viability=0%
COC(=O)c1oc2ccccc2c1NC(=O)/C=C/C(=O)O,-6%,3,-30%,3%,30%,2%,.,GALK inh confirm=0%;Redox cycling=8%;HEK293 viability=14%
O=C(COC(=O)c1cc[n+]([O-])cc1)Nc1ccc(F)c([N+](=O)[O-])c1,-6%,?,1%,4%,?,-11%,.,
COC1=CC(=Cc2c(N)n3nc(CC(=O)N4CCOCC4)sc3nc2=O)C=C(OC)C1=O,20µM*,-64*,?,?,22µM*,79µM*,?,

# Compound activity as filed in PubChem.
